Hits are enriched below; roughly 7.4% of the tested compounds scored in any of these assays.
NPR1 antag: human Npr1 receptor antagonism; P16066; HEK293 hNpr1 GloSensor cGMP, ANP-stimulated luminescence; Potency, µM (highest dose often 46.3 µM), inactives show at the top dose activity change, negative = inhibition, actives largely listed as inhibitors; hit rate 1.6% among 76,000; calls by dose curve; further: on the % scale 0 is the no-effect control and ±100 the full control effect; nearly all actives have a fitted effect of over 60% in size
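HEK293 cells stably expressing human Npr1 and cGMP GloSensor pGS-40F, loaded 2 h with 2% GloSensor reagent, given compound 30 min at room temperature. Luminescence read before and 20 min after 0.1 nM hNppA.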
Luciferase inh: blocks purified firefly luciferase enzyme activity. P08659. purified P. pyralis luciferase, luminescence, biochemical. Potency, µM (top dose mostly 115 µM), hits mostly inhibitors. hit rate 2.5% among 76,000. AID 1347043; further: on the % scale 0 is the no-effect control and ±100 the full control effect; nearly all actives have a fitted effect of over 65% in size
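FLuc 10nM, D-luciferin 10uM, ATP 10uM, Mg acetate 10mM, Tris acetate pH 7.5, Tween/BSA; cpd qHTS; enzyme added last; CCD luminescence.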
HEK293 viab: counter-screen for SNCA expression inhibitors: cell viability | hit rate 0.12% among 150,000 | Potency, µM (highest dose often 57.1 µM), for the others: at the top dose activity change, negative = cytotoxicity, hits mostly cytotoxic | HEK-293-SNCA-luc viability, GF-AFC fluorescence, 24 h;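 further: 0% = DMSO-treated cells and -100% = medium-only wells without cells; nearly all actives have a fitted effect of over 30% in size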
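HEK-293-SNCA-luc cells (1500/well) plated 24 h, then exposed 24 h to a dilution series; GF-AFC added 30 min at 37C, fluorescence 405/540 nm; normalised to medium-only and DMSO wells, Hill fit.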
NIH3T3 tox: kills NIH 3T3 cells. NIH 3T3 viability, CellTiter-Glo ATP luminescence, 48-72 h. Potency, µM (highest dose often 96.7 µM), without a hit: top-dose activity change, negative = cytotoxicity, hits mostly inhibitors. hit rate 4.3% among 94,000; further: on the % scale 0 is the no-effect control and ±100 the full control effect; nearly all actives have a fitted effect of over 55% in size
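First NIH 3T3 cells are plated at 400 cells/well; next compound is pinned in; then plates incubate 48 or 72 hr at 37 °C; finally CellTiter-Glo is added and luminescence read after 10 min.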
HEK cytotox: HEK 293 cell cytotoxicity; HEK 293 viability, ATP luminescence (CellTiter-Glo), 48-72 h; Potency, µM (highest dose often 115 µM), for the others: at the highest dose activity change, negative = cytotoxicity, most hits filed as inhibitors; hit rate 6.6% among 94,000; AID 1345083; further: on the % scale 0 is the no-effect control and ±100 the full control effect; nearly all actives have a fitted effect of over 60% in size
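Cells seeded first (HEK 293, 250 cells/well), then compound added by pintool. Incubation ran 48 or 72 hr at 37 degree Celsius. CellTiter-Glo was added and luminescence imaged after 10 min at room temperature.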
SNCA expr inh: SNCA gene expression inhibition | HEK-293 SNCA-luciferase knock-in, luminescence, 24 h | Potency, µM (series often up to 57.2 µM), for inactives: at the top dose activity change, negative = inhibition, most hits filed as inhibitors | hit rate 0.17% among 140,000;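 further: plate controls were DMSO cells for no effect and cell-free wells for full effect; nearly all actives have a fitted effect of over 45% in size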
Npr1 antag conf: confirmation of human Npr1 natriuretic peptide receptor antagonists. shares compounds with NPR1 antag. HEK293 hNpr1 cGMP GloSensor luminescence, ANP-stimulated. Potency, µM (doses to about 57.6 µM), for inactives: top-dose activity change, negative = inhibition, hits mostly inhibitors. hit rate 76% among 1,400. AID 1347044; calls by dose curve; further: nearly all actives have a fitted effect of over 70% in size
NPR2 antag: antagonizes human Npr2, subtype selectivity check; shares compounds with NPR1 antag; HEK293 hNpr2 GloSensor cGMP luminescence, CNP-stimulated; Potency, µM (highest dose often 57.6 µM), for inactives: top-dose activity change, negative = inhibition, usual class: inhibitors; hit rate 67% among 1,400; calls by dose curve; further: nearly all actives have a fitted effect of over 70% in size
FLuc counter: counter-screen for Npr1 antagonists: firefly luciferase inhibitors | shares compounds with NPR1 antag | purified FLuc enzyme, luminescence, Km substrate | Potency, µM (series often up to 57.6 µM), inactives show at the highest dose activity change, negative = inhibition, actives largely listed as inhibitors | hit rate 0.7% among 1,400; further: 0% is about no effect
GloSensor cGMP: control cell line activity, Npr1 antagonist counter-screen; shares compounds with NPR1 antag; HEK293 GloSensor cGMP, SNP-stimulated, luminescence; Potency, µM (doses to about 57.6 µM), inactives show top-dose activity change, negative = inhibition, usual class: inhibitors; hit rate 69% among 1,400; calls by dose curve; further: on the % scale 0 is the no-effect control and ±100 the full control effect; nearly all actives have a fitted effect of over 70% in size
* hit, by the source's call; i = inactive; ? = inconclusive; . = not tested or not shown; [ ] = another dose, or the depositor's remark. Unless noted, the call rests on the fitted dose curve; in most records, active means well fitted curve in the direction sought with a large enough effect; inconclusive means small, poorly fitted or top-dose-only effect, or another doubt; inactive means no such curve, though single readings can be large; an effect the other way counts as inactive or inconclusive. Potency means the concentration at half of the fitted maximal effect.

SMILES | NPR1 antag | Luciferase inh | HEK293 viab | NIH3T3 tox | HEK cytotox | SNCA expr inh | Npr1 antag conf | NPR2 antag | FLuc counter | GloSensor cGMP
COc1ccc2c(ccn2CCNC(=O)Cn2nc3c(cc2=O)CCCC3)c1 | 2% | i | -12% | 4% | -6% | -8% | . | . | . | .
COCCNC(=O)[C@H]1C[C@H](Oc2cccnc2)CN1S(=O)(=O)c1ccc(F)cc1 | -1% | i | -1% | 1% | -2% | -1% | . | . | . | .
CCOc1ccc(C(=O)N2CCC3(CC2)N=C(c2ccc(Cl)cc2)NO3)cc1 | 8.9µM* | i | -10% | 1% | ? | -26% | 19µM* | 17µM* | -3% | 15µM*
O=C(c1ccsc1)N1CCCCCC1c1nc(-c2cccnc2)no1 (stereo not given) | 0% | i | 9% | -24% | -14% | ? | . | . | . | .
COc1ccccc1Nc1ccnc(N2CCC(NC(=O)c3ccccc3F)CC2)n1 | . | . | 3% | -27% | ? | -6% | . | . | . | .
Cc1ccc(Cl)cc1Nc1ncncc1-c1nc(-c2ccccc2)no1 | -11% | i | 10% | 3% | -14% | -14% | . | . | . | .
CCN(CC)C(=O)c1cc2c(s1)CCC(C(=O)Nc1ccc(OC)c(F)c1)C2 (stereo not given) | 13µM* | i | -13% | ? | ? | -30% | 24µM* | 22µM* | -2% | 24µM*
CCNC(=O)N1CCC(Cc2ccc(C(=O)NCCc3c[nH]c4ccccc34)cc2)CC1 | 14µM* | i | -17% | 18µM* | 25µM* | 61% | 24µM* | 24µM* | -12% | 27µM*
COc1ccc(C(=O)N[C@H]2CC[C@]3(C)CCC([C@H](C)C(=O)N4CCC(C)CC4)[C@H](O)[C@H]3[C@@H]2C)cc1 (stereo not given in full) | 3% | i | -2% | -1% | -3% | 7% | . | . | . | .
O=C(Cc1ccccc1Cl)N1CCC(Cc2nc(-c3ccc(F)cc3)no2)CC1 | 16µM* | i | 1% | ? | ? | ? | 12µM* | 15µM* | 4% | 11µM*
COc1ccc(C(=O)N2CCC(Cc3nc(-c4ccc(F)cc4)no3)CC2)cc1F | 1.1µM* | i | -14% | ? | ? | ? | 1.1µM* | 1.7µM* | 0% | 1.1µM*
O=C1CCN(Cc2ccc(C(F)(F)F)cc2)CCCC(c2nc(-c3cccnc3)no2)CCN1 (stereo not given) | 8.9µM* | i | -2% | ? | 45µM* | 5% | 17µM* | 17µM* | 2% | 15µM*
O=C(CC(c1ccc(F)cc1)c1cn(Cc2ccccc2)c2ccc([N+](=O)[O-])cc12)N1CCOCC1 (stereo not given) | 10µM* | i | ? | ? | ? | ? | 24µM* | 24µM* | 0% | 19µM*
CC(C)c1ccc(CC(=O)N2CCCc3ncc(C(=O)Nc4cccc(Cl)c4)cc32)cc1 | 11µM* | i | ? | ? | 25µM* | ? | 15µM* | 17µM* | 0% | 22µM*
COc1cccc(-c2nnnn2[C@H]2CO[C@H]3[C@@H]2OC[C@@H]3NC(=O)c2ccccc2C(=O)O)c1 | 4% | i | 1% | -7% | -1% | 17% | . | . | . | .
COCCO[C@H]1C(=O)N(C2CCN(Cc3ccncc3)CC2)[C@H]1c1ccncc1 | . | . | 3% | -12% | i | 5% | . | . | . | .
Cc1ccc(S(=O)(=O)N2CCc3c(C(=O)NCC(C)C)cccc32)cc1 | ? | i | 1% | ? | ? | ? | ? | ? | 0% | ?
CC1(NC(=O)C2CC2)CN(c2ccc(Oc3ccccc3)cc2)C1 | 20µM* | i | -10%[87.6 µM] | -28%[138 µM] | ? | -17%[87.6 µM] | 18µM* | 22µM* | -1%[86.2 µM] | 16µM*
Cc1ccc(Cl)cc1N1CCN(c2cc(C3CC(O)C3)ncn2)CC1 (stereo not given) | 8.9µM* | i | -23% | ? | 28µM* | -23% | 19µM* | 19µM* | -2% | 14µM*
CC(C)c1nc(-c2ccc(OC3CCN(C(=O)c4n[nH]c5ccccc45)C3)cc2)no1 (stereo not given) | 16µM* | i | -15% | ? | 28µM* | -9% | 24µM* | 24µM* | 0% | 19µM*
COc1ccc(CCC(=O)N2CCCC(n3cc(-c4nc(-c5ccccc5)no4)nn3)C2)cc1 (stereo not given) | 13µM* | ? | -12% | ? | ? | 96% | 24µM* | 24µM* | 12µM* | 24µM*
CC(C)c1noc(-c2cn(C3CCN(C(=O)c4cccc(Br)c4)C3)nn2)n1 (stereo not given) | 11µM* | i | 1% | -29% | ? | -20% | 19µM* | 22µM* | 2% | 22µM*
COc1ccc(C(=O)N2CCC3(CC2)N=C(c2ccc(Br)cc2)NO3)cc1OC | 10µM* | i | 13% | -24% | ? | -18% | 6.9µM* | 11µM* | -1% | 6.9µM*
C[C@@H]1CN(Cc2ncccn2)C[C@H]1c1nc2c(cnn2C2CCOCC2)c(=O)[nH]1 | . | . | -6% | . | . | . | . | . | . | .
COc1ccccc1Nc1ccnc(N2CCC(NC(C)=O)CC2)n1 | . | . | 3% | ? | ? | 4% | . | . | . | .
CCOc1ccc(NC(=O)CCCc2nc(-c3cccc(OC)c3)no2)cc1 | . | . | -11% | . | . | 48% | . | . | . | .
COc1ccc(-c2cc(N3CCC(NC(=O)Cc4ccc(F)cc4)CC3)n[nH]2)cc1 | 1% | i | -9% | ? | ? | -12% | . | . | . | .
Cc1c(C(C)NC(=O)c2cc(CC(C)C)nn2C)cnn1-c1ccccc1 (stereo not given) | 0.28µM* | i | -11% | -42% | -81% | -28% | 0.43µM* | 0.48µM* | 0% | 0.43µM*
O=C(N[C@@H]1CN(C(=O)Nc2ccc(OC(F)(F)F)cc2)CCC[C@H]1O)c1ccc(OCCN2CCOCC2)cc1 | -2% | ? | -6% | ? | ? | 2% | . | . | . | .

Screening results: PubChem BioAssay, National Center for Advancing Translational Sciences (NCATS)
